These results are taken from PubChem BioAssay (NCI).

Assay [1] is described as follows: NCI Yeast Anticancer Drug Screen. Data for the rad50 strain (AID 155).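 Note: 0% = growth of vehicle-only cultures of the same strain.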 Particulars: S. cerevisiae rad50 strain growth inhibition; at 50.0 µM; active compounds read high. The gist of the method: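 Growth of the mutant yeast was measured after compound exposure and referenced to vehicle-treated cultures.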
Assay [2] in a line: NCI Yeast Anticancer Drug Screen. Data for the mec2-1 strain (AID 157). Particulars: S. cerevisiae mec2-1 strain, at 50.0 µM, active compounds read high. The essentials:
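Using mec2-1 yeast: add compound, measure growth, express inhibition versus vehicle-treated cultures.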

A short description of assay [3]: NCI Yeast Anticancer Drug Screen. Data for the sgs1 mgt1 strain (AID 161).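 Note: 0% = growth of cultures given vehicle only.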 The conditions noted are these: S. cerevisiae sgs1 mgt1 strain, at 50.0 µM, active compounds read high. The essentials:
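Yeast cells carrying a defined DNA-repair defect were exposed to test compounds. Growth inhibition was measured relative to vehicle-treated controls.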

The nature of assay [4]: NCI Yeast Anticancer Drug Screen. Data for the cln2 rad14 strain (AID 165).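 Note: 0% = growth equal to vehicle treated cultures.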 Particulars: S. cerevisiae cln2 rad14 strain, at 50.0 µM, active compounds read high. The essentials:
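Yeast strain cln2 rad14, bearing defects in cell cycle control and DNA repair, serves as the test system; values reflect growth inhibition compared with vehicle.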

Assay [5] in a line: NCI Yeast Anticancer Drug Screen. Data for the bub3 strain (AID 167). Particulars: S. cerevisiae bub3 mutant strain, at 50.0 µM, active compounds read high. The essentials: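 Whole-cell yeast assay. The mutant strain was incubated with compounds, and growth inhibition was determined by comparison with vehicle-treated cells.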
Assay [6] is described as follows: NCI Yeast Anticancer Drug Screen. Data for the mlh1 rad18 strain (AID 175). Particulars: S. cerevisiae mlh1 rad18 strain growth inhibition; at 50.0 µM; active compounds read high. The gist of the method: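 Steps: expose repair-defective yeast to compound; measure growth; express inhibition against vehicle-treated controls.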

Molecules are shown by their SMILES. About 79,000 compounds went through this panel and 15% of them were active in at least one assay; those are over-represented in the sample as a whole. Unmarked numbers belong to inactive results. Active and inactive are the calls of the source. Cut-off read from the data, not from the text of the source: active = growth inhibition above about 70%; inactive = the rest.

Turning to `O=C(OC1COC(n2c(=O)oc3cc([N+](=O)[O-])c([N+](=O)[O-])cc32)C(OC(=O)c2ccccc2)C1OC(=O)c1ccccc1)c1ccccc1` (centres undefined), the growth inhibition is -5.15% in assay [1]; 8.6% in assay [2]; 14.4% in assay [3]; -9.15% in assay [4]; -8.55% in assay [5]; 3.35% in assay [6].
As for `O=S1(=O)OC(c2ccc(O)cc2)(c2ccc(O)cc2)c2ccccc21`, the growth inhibition in assay [1] was 31.6%; in assay [2], -25.9%; in assay [3], 3.1%; in assay [4], 9%; in assay [5], -11.9%; in assay [6], 18.6%.
Consider `CC12CC(=O)Nc3ccccc3N1C(c1ccccc1)=NO2` (centres undefined), for which the growth inhibition in assay [1] is -11.5%; in assay [2], -29.4%; in assay [3], -6.6%; in assay [4], 3%; in assay [5], -14.8%; in assay [6], -7.4%.
For the compound `Cn1c(=O)c2c(nc(C3CC3)n2C)n(C)c1=O`, the growth inhibition in assay [1] was -1.15%; in assay [2], -0.6%; in assay [3], 5.65%; in assay [4] it was -16.6%; in assay [5] it was -0.55%; in assay [6] it was 12.1%.
Take `O=C1c2ccccc2C(=O)N1CC1CO1` (centres undefined): the growth inhibition is 2.85% in assay [1]; 10.3% in assay [2]; 0.5% in assay [3]; -7.7% in assay [4]; 3.4% in assay [5]; 27.3% in assay [6].
Turning to `Cc1cc(NC(=S)Nc2ccccc2)c(NC(=S)Nc2ccccc2)cc1C`, the growth inhibition in assay [1] was 2.1%; in assay [2], -25.2%; in assay [3] it was 1.55%; in assay [4], 6.7%; in assay [5], 3.2%; in assay [6], 3.2%.
`COc1ccc2c(c1)C[N+](C)(C)[B-]O2`: the growth inhibition in assay [1] was -1.6%; in assay [2], -1.55%; in assay [3], 5.45%; in assay [4] it was -8.65%; in assay [5], 2.1%; in assay [6], 6.75%.
Turning to `C(=C/c1ccc2c(c1)OCO2)/c1ccccc1`, the growth inhibition was -16.1% in assay [1]; 10.3% in assay [2]; 12.2% in assay [3]; -2.85% in assay [4]; 11% in assay [5]; 2.9% in assay [6].
For `CC(=O)Oc1ccc2cc(NC(=O)c3ccccc3)c(=O)oc2c1`, the growth inhibition in assay [1] is 11.8%; in assay [2] it was -2.85%; in assay [3], -1.6%; in assay [4], -62.4%; in assay [5] it was -1.9%; in assay [6], -3.35%.
As for `Cc1cc(N(CCC#N)CCC#N)ccc1/C=C1N=C(/C=C\c2ccccc2)N(c2ccc(C(=O)O)cc2)C\1=O`, the growth inhibition in assay [1] was -3.65%; in assay [2], -45.5%; in assay [3] it was -16.9%; in assay [4] it was -6.3%; in assay [5] it was -16.4%; in assay [6], -26.1%.
With `CC(NC(=O)OCc1ccccc1)NC(=O)OC(C)(C)C` (centres undefined), the growth inhibition in assay [1] is -47%; in assay [2], -63.5%; in assay [3], -18.9%; in assay [4], -13.2%; in assay [5] it was -14.6%; in assay [6] it was -26.8%.
As to `CCC1(C)N=C(C)C(C)S1` (centres undefined), the growth inhibition was -7.6% in assay [1]; -1.3% in assay [2]; -13.7% in assay [3]; 4.9% in assay [4]; -16.3% in assay [5]; 6.2% in assay [6].
For `O=C(Nc1ccc(C(=O)O)cc1)OCc1ccccc1`, the growth inhibition in assay [1] was 1.65%; in assay [2], 8.75%; in assay [3], 15.5%; in assay [4], -36%; in assay [5] it was 2.5%; in assay [6], -7.7%.
As for `CCOC(=O)c1c2c(c(-c3ccccc3)n1C)C(=O)C(C)=C(C)C2=O`, the growth inhibition in assay [1] is -10.8%; in assay [2] it was -2.4%; in assay [3], -10.2%; in assay [4], -28.9%; in assay [5] it was 1.05%; in assay [6] it was -6.65%.
As for `CCCCCCCCCCCCCCCCCC[N+]1(C)CCOCC1`, the growth inhibition was 99.2% (active) in assay [1]; 99.5% (active) in assay [2]; 99.1% (active) in assay [3]; 98.7% (active) in assay [4]; 99.2% (active) in assay [5]; 99.5% (active) in assay [6].
Consider `COc1ccc(S(=O)(=O)O)cc1N`, for which the growth inhibition in assay [1] was -21.2%; in assay [2] it was -15.9%; in assay [3], -13.5%; in assay [4], -5.15%; in assay [5] it was -11.9%; in assay [6], -3.95%.
`CCCCCCCCn1nnnc1C(F)(F)F`: the growth inhibition in assay [1] was -3.1%; in assay [2], 8.45%; in assay [3], 6.75%; in assay [4], -15.1%; in assay [5] it was 1.45%; in assay [6], -0.45%.
In the case of `O=C1NC(c2ccco2)N2C(=O)NC(c3ccco3)N12` (centres undefined), the growth inhibition is 15.2% in assay [1]; 21.5% in assay [2]; 24.5% in assay [3]; 12.6% in assay [4]; 18.6% in assay [5]; 16.7% in assay [6].
For `Cc1nc(NS(=O)(=O)c2ccc(N)cc2)nc(C)c1Br`, the growth inhibition is -9.75% in assay [1]; -9.55% in assay [2]; 4.1% in assay [3]; -52% in assay [4]; -14.7% in assay [5]; -15.1% in assay [6].
Take `O=C(C(=O)N1CCc2ccccc21)c1c[nH]c2ccccc12`: the growth inhibition was 5.75% in assay [1]; 2% in assay [2]; -11.8% in assay [3]; 3.1% in assay [4]; -2.95% in assay [5]; 12.5% in assay [6].
For the compound `O=C(Nc1nc(C23CC4CC(CC(C4)C2)C3)cs1)c1cc2cc(Cl)ccc2oc1=O`, the growth inhibition is -32.2% in assay [1]; -37.5% in assay [2]; -2.35% in assay [3]; 10.6% in assay [4]; -28.1% in assay [5]; -38% in assay [6].
As to `COc1ccc2c(C(=O)O)cc3c4ccccc4ncc3c2c1`, the growth inhibition in assay [1] is 9.4%; in assay [2], 6.65%; in assay [3] it was -6.75%; in assay [4], 26.9%; in assay [5], -17.9%; in assay [6] it was -13.2%.
For `CC1OC(=O)c2cc3ccccc3cc2O1` (centres undefined), the growth inhibition was -8% in assay [1]; -6.15% in assay [2]; 5.95% in assay [3]; -31.1% in assay [4]; -19.2% in assay [5]; -0.45% in assay [6].
As for `COC(=O)c1ccccc1N=NNc1ccc(C)c(Cl)c1`, the growth inhibition in assay [1] is 36.2%; in assay [2], 0.55%; in assay [3], -1.2%; in assay [4], -11.4%; in assay [5], 5.7%; in assay [6], 5.15%.
For `Cc1cc(Cl)c(Cl)cc1NC(=O)c1ccc(Cl)c(Cl)c1`, the growth inhibition was 5.15% in assay [1]; 23.4% in assay [2]; 9.9% in assay [3]; -3.25% in assay [4]; 45.1% in assay [5]; 5.2% in assay [6].
Regarding `COC(=O)CC(=O)C=P(c1ccccc1)(c1ccccc1)c1ccccc1`, the growth inhibition in assay [1] was -3.2%; in assay [2] it was -4.15%; in assay [3], -3.15%; in assay [4] it was 6.3%; in assay [5], -17.5%; in assay [6] it was -2.15%.
For `O=C1N(c2ccccc2)C2(O)C(=O)c3ccccc3C2(O)N1c1ccccc1` (centres undefined), the growth inhibition in assay [1] was -10%; in assay [2], -2.15%; in assay [3], 15.6%; in assay [4] it was 16.5%; in assay [5] it was 3.1%; in assay [6], -4.5%.
With `CCC1CN2CCc3c([nH]c4ccccc34)[C@@](C(=O)OC)(c3cc4c(cc3OC)N(C)C3C(O)(C(=O)OC)C(C(=O)OC)C5(CC)C=CCN6CCC43C65)C[C@@H](C2)[C@@H]1C(C)(C)C` (some centres undefined), the growth inhibition in assay [1] was -6.3%; in assay [2] it was -10%; in assay [3] it was -9%; in assay [4], -13.6%; in assay [5], -36.3%; in assay [6], -72.7%.
With `CCNS(=O)(=O)c1ccccc1`, the growth inhibition in assay [1] was -8.55%; in assay [2] it was -29.2%; in assay [3] it was -2.7%; in assay [4], 5.9%; in assay [5] it was -1.95%; in assay [6], 14.7%.
Turning to `Cc1nc(-c2cccnc2)sc1C(=O)/C=C/c1ccc(Cl)cc1Cl`, the growth inhibition was 12.8% in assay [1]; -2.05% in assay [2]; 3.85% in assay [3]; 8.55% in assay [4]; 3.7% in assay [5]; 8.95% in assay [6].
For `C=CCC12CC(C)OC1=Nc1ccccc1NC2=O` (centres undefined), the growth inhibition in assay [1] was -0.95%; in assay [2] it was -1.85%; in assay [3], -18.2%; in assay [4] it was 21.1%; in assay [5] it was 7.2%; in assay [6], -9.8%.
As for `NC(=O)NC1CCCCCCC1`, the growth inhibition in assay [1] was 5.95%; in assay [2] it was -14.9%; in assay [3], 1.05%; in assay [4] it was -7.45%; in assay [5], 4.75%; in assay [6], 0.3%.
Consider `CC1(C)C(=NN=C(N)N)C(C)(C)C1=NN=C(N)N`, for which the growth inhibition in assay [1] was -3.35%; in assay [2] it was -6.95%; in assay [3], -15.8%; in assay [4], 29.3%; in assay [5] it was -18.5%; in assay [6] it was 14.7%.
As for `COC1CCCCC(=NNC(N)=O)CCCC1` (centres undefined), the growth inhibition is -0.2% in assay [1]; -2.65% in assay [2]; -13.2% in assay [3]; -44.6% in assay [4]; -7.15% in assay [5]; -1.15% in assay [6].
As to `O=C1NC(=O)C(F)[CH]([Ge](=[O])[O][Ge](=[O])[CH]2NC(=O)NC(=O)C2F)N1` (centres undefined), the growth inhibition in assay [1] was -7.45%; in assay [2] it was -8.85%; in assay [3], 0.2%; in assay [4] it was -7.35%; in assay [5] it was 0.7%; in assay [6] it was -17.9%.
As for `C[n+]1ccc(/C=C/c2ccc(O)c(O)c2)c2ccccc21`, the growth inhibition in assay [1] was 49.8%; in assay [2], 33.5%; in assay [3] it was 41.2%; in assay [4], 20.5%; in assay [5], 3.5%; in assay [6], 43%.
`CCOC(CNCc1ccc(OC)cc1)OCC`: the growth inhibition in assay [1] is -0.25%; in assay [2] it was -3.1%; in assay [3] it was 4%; in assay [4] it was -2.05%; in assay [5], 22.4%; in assay [6] it was 7.6%.
As to `COc1ccc(/C=C/Cc2cc3c(cc2OC(C)=O)OCO3)cc1`, the growth inhibition in assay [1] was 11.8%; in assay [2], 0.4%; in assay [3] it was 26.1%; in assay [4] it was -8.4%; in assay [5] it was 33%; in assay [6], 12.4%.
As to `Oc1ccc([C@H]2Oc3c(c(O)cc4c3C3c5c(O)cc(O)cc5OC(c5ccc(O)cc5)(O4)[C@H]3O)CC2O)cc1` (some centres undefined), the growth inhibition was 1.85% in assay [1]; -4.6% in assay [2]; -20.9% in assay [3]; -4.65% in assay [4]; -7% in assay [5]; -5.75% in assay [6].
